BAZ2B inh – blocks human BAZ2B; Q9UIF8; AlphaScreen BAZ2B-H3K14Ac peptide displacement; Potency, µM (doses to about 114 µM), for the others: at the highest dose activity change, negative = inhibition, hits mostly inhibitors; 4.4% of 360,000 active; also: % is scaled to controls: 0 for no effect and ±100 for the full control effect; nearly all actives have a fitted effect of over 60% in size
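AlphaScreen luminescence quantifies BAZ2B engagement of H3K14Ac peptide; the protein and biotinylated peptide are both at 50 nM final, buffer PBS pH 7.4 with 0.01% Tween-20, all steps at room temperature.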
PLK1 PBD block – blocks phosphopeptide binding to human PLK1 polo-box domain; P53350; Plk1 PBD binding of FITC phosphopeptide, fluorescence polarization; Potency, µM, without a hit: max response, negative = inhibition, actives largely listed as inhibitors; 2.8% of 360,000 active; AID 720504; also: series mostly up to about 57 µM; % is scaled to controls: 0 for no effect and ±100 for the full control effect; nearly all actives have a fitted effect of over 65% in size
JMJD2A Tudor – blocks the human JMJD2A Tudor domain; O75164; AlphaScreen JMJD2A-Tudor / H3K4me3 peptide binding; Potency, µM (series often up to 114 µM), for inactives: at the top dose activity change, negative = inhibition, hits mostly inhibitors; 4.4% of 390,000 active; also: % is scaled to controls: 0 for no effect and ±100 for the full control effect; nearly all actives have a fitted effect of over 50% in size
G9a block – G9a (human) methyltransferase inhibition; G9a H3K9 monomethylation, AlphaScreen, 2 h; Potency, µM (highest dose often 102 µM), for inactives: at the highest dose activity, negative = inhibition, usual class: inhibitors; 8.8% of 350,000 active; AID 504332; also: % is scaled to controls: 0 for no effect and ±100 for the full control effect; nearly all actives have a fitted effect of over 75% in size
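Quantitative HTS format: methyltransferase activity on a biotin-tagged H3K9 peptide is measured by AlphaScreen, using a rabbit anti-monomethyl-H3K9 antibody with streptavidin donor and anti-IgG acceptor beads. Final levels are 20 nM enzyme, 500 nM peptide, 20 uM SAM; 2 h RT.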
HP1b binding inh – HP1-beta chromodomain-methylated histone interaction inhibition; P83916; AlphaScreen HP1-beta / biotin-H3K9me3 peptide binding; Potency, µM (doses to about 114 µM), inactives show at the highest dose activity change, negative = inhibition, actives largely listed as inhibitors; 0.56% of 390,000 active; also: nearly all actives have a fitted effect of over 70% in size
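Compound inhibition of the preformed complex between 50 nM HP1-beta and 50 nM biotinylated H3K9me3 peptide was read by AlphaScreen. Buffer was PBS pH 7.4 with 0.01% Tween-20. Incubations ran 30 min at room temperature, with 10 ug/mL donor/acceptor beads.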
VDR inh – inhibitors of human vitamin D receptor; P11473; VDR-SRC2-3 peptide fluorescence polarization, 2 h; Potency, µM, for the others: max response, negative = inhibition, most hits filed as inhibitors; 0.93% of 400,000 active; also: % is scaled to controls: 0 for no effect and ±100 for the full control effect
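Reagent solutions, kept cold and dark, are dispensed first; compounds are then pinned in at 23 nl, plates briefly spun, and incubated 2 h at ambient temperature. Inhibition of VDR–SRC2-3 peptide binding is read by fluorescence polarization.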
An asterisk follows results filed as active; ? = inconclusive; / = not tested or not shown; ! = not confirmed by another sample; [ ] = dose if it differs, or a comment. Shown are actives, neighbours in structure and some others; about 11% of the full set was active somewhere. Calls follow the shape of the dose curve; as a rule, active = well fitted curve in the direction sought with a large enough effect; inconclusive = small, poorly fitted or top-dose-only effect, or another doubt; inactive = no such curve, though single readings can be large; an effect the other way counts as inactive or inconclusive. Potency is read from the fitted curve at half-maximal effect.

SMILES	BAZ2B inh	PLK1 PBD block	JMJD2A Tudor	G9a block	HP1b binding inh	VDR inh
CC(NC(=O)c1ccco1)C1COc2ccccc2O1 (stereo not given)	50.1µM*	-20.6%	56.2µM*	25.1µM*	-6.2%	-13.9%
COc1ccc(-c2[nH]c(-c3ccc(F)cc3)nc2SCC(=O)NCc2ccco2)cc1OC	4.7%	-16.4%	-23.1%	89.1µM*	30.6%	5.0%
Cc1ccccc1C(=O)NNC(=O)CCc1ccccc1	2.7%	-2.3%	-8.3%[11.4 µM]	-8.6%[12.7 µM]	38.9%	-1.0%
O=S(=O)(O)c1cccc2cccnc12	/	/	?	/	22.9%	-16.9%
COc1cc(NS(=O)(=O)c2cc(Br)cc3c2N(C(C)=O)C(C)C3)cc(OC)c1 (stereo not given)	-1.0%	/	-17.3%	5.2%[59 µM]	22.0%	-2.5%
O=c1ccc2ccc(Oc3ccc(Cl)cc3[N+](=O)[O-])cc2o1	?	-1.4%	?	31.6µM*	-20.5%	-1.2%
COc1cccc(CNc2cccc3cccnc23)c1O	?	-10.2%	44.7µM*	?	-6.5%	7.7%
CCC(O)(CC)C(=O)N/N=C/c1cc(Br)cc(Br)c1O	-1.3%	-1.8%	1.4%	6.4%[59 µM]	47.6%	3.9%
CCc1ccc(OCC(=O)Nc2cc(S(=O)(=O)CC)ccc2O)cc1	5.2%	-9.4%	-15.3%	22.4%[2.33 µM]	25.5%	8.6%
O=C(CSc1nc2c([nH]c3ccccc32)c(=O)n1-c1ccccc1)Nc1ccccc1F	0.8%	/	-5.2%	15.4%[59 µM]	28.0%[57 µM]	3.4%
O=c1c(-c2ccccc2)c(O)c2cccc3c2n1CCC3	-37.8%	-2.3%	14.7%	39.8µM*	52.5%	10.5%
CCN(CC)c1ccc(NC(=O)c2sc3ccccc3c2Cl)cc1	11.2µM*	/	11.2µM*	5.01µM*	?	-18.1%
Cc1c(C(=O)N/N=C/C(C)C)[nH]c2ccc([N+](=O)[O-])cc12	-34.8%	-3.8%	-19.9%	23.9%[59 µM]	8.2%	3.2%
CC1CCc2sc(C(=O)N(C)CC(=O)Nc3ccc(N4CCOCC4)cc3)cc2C1 (stereo not given)	?	-8.0%	?	35.5µM*	-21.1%	9.6%
COc1ccc(CN2CCN(C(=O)c3cc(OC)c(OC)c(OC)c3)CC2)cc1OC	?	1.0%	2.51µM*	10µM*	-52.2%	10.3%
O=c1ccc(=O)n(-c2ccccc2)[nH]1	-1.2%	-21.5%	79.4µM*	14.1µM*	?	-23.5%
COC(=O)N1C(=O)[C@](CC(C)C)(c2ccccc2)N1C(=O)OC	-3.2%	13.4µM*	-0.7%	79.4µM*	68.8%	79.4µM*
CCC(CC)C(=O)Nc1cc(OC)c(OC)cc1C(=O)O	-29.2%	18.9µM*	-28.2%[11.4 µM]	-26.0%[59 µM]	5.2%	-14.5%
CCNC(=S)NCCN1CCCCC1	-2.6%	0.3%	1.3%	-10.3%	52.8%	-1.8%
CC(O)c1cc2c(cc1NC(=O)c1cnn3c1NC(c1ccco1)CC3C(F)(F)F)OCO2 (stereo not given)	-3.5%	-5.5%	-9.1%	-25.5%[12.7 µM]	21.6%	10.5%
COc1cc(/C=C2\C(=N)N3N=C(S(=O)(=O)CC(C)C)SC3=NC2=O)ccc1OC(=O)c1ccco1	-31.9%	/	/	-11.4%[59 µM]	/	/
COc1ccc2c(C)cc(SCC(=O)Nc3nsc(-c4ccc(C)cc4)n3)nc2c1	-2.6%	-2.3%	-21.8%	1.9%	51.6%	11.0%
CCNC(=O)NC(=O)CSc1ccc(S(=O)(=O)N2CCOCC2)cn1	/	-7.2%	-0.7%	/	46.8%	4.9%
Cc1sccc1C1C(C#N)=C(N)SC(N)=C1C#N	-35.4%	/	/	1.12µM*	/	/
COc1ccc(NC(=O)c2c(NC(=O)COc3ccc(Cl)cc3)sc3c2CCCCC3)cc1	-0.5%	/	-9.2%	5.3%[59 µM]	31.9%	-9.0%
SMILES	BAZ2B inh	PLK1 PBD block	JMJD2A Tudor	G9a block	HP1b binding inh	VDR inh
CCCSCC(=O)Nc1ncc2c(n1)-c1ccccc1CC2	56.2µM*	?	?	8.91µM*	23.3%	-4.3%
CCOC(=O)N1CCN(C(=O)c2ccc3c(c2)N=C(C)c2cc(Cl)ccc2S3)CC1	?	0.8%	?	/	0.0%	-22.6%
CCCOC1CCCN(C(=O)c2ccc(OC3CCN(C(=O)CCOC)CC3)cc2)C1 (stereo not given)	-1.5%	-2.5%	-16.1%	23.4%	26.5%	-12.4%
COC(=O)c1cccc(Cn2c(Cl)c(/C=N/Nc3ccccc3C)sc2=O)c1	35.5µM*	-4.0%	?	10µM*	-13.3%	-24.1%
COc1cc(C2C(C(C)=O)=C(O)C(=O)N2CCc2ccc(OC)c(OC)c2)ccc1O (stereo not given)	?	-4.3%	-12.6%	-35.9%[59 µM]	15.5%	-0.7%
CCOc1ccc(C(NC(=O)/C=C/c2ccco2)c2ccc(OC)c(OC)c2)cc1 (stereo not given)	?	-8.9%	-33.8%	28.2µM*	-16.0%	11.6%
COc1ccc(NS(=O)(=O)c2cc(N)ccc2N2CCOCC2)cc1	-14.7%	?	-24.8%	15.8µM*	-16.5%	14.1%
COc1ccc(/C=N/NC(=O)CNC(=O)c2ccncc2)cc1OC	7.2%	-0.3%	-3.4%	51.7%	22.6%	14.8%
C[C@@H](C(=O)OCC(=O)c1ccc(F)c(F)c1)N1C(=O)C2CCCCC2C1=O (stereo not given in full)	/	-15.6%	-1.3%	/	33.0%	12.3%
Cc1cc(O)c(NC(=S)NC(=O)c2ccc(-c3ccc(Cl)cc3)o2)cc1C	0.9%	-1.5%	-17.8%	11.0%[12.7 µM]	4.7%	11.3%
O=C(Cn1cnc(S(=O)(=O)N2CCOCC2)c1)Nc1ccc(OC(F)(F)F)cc1	-14.8%	-12.9%	-10.3%	43.8%	82.5%	0.7%
O=C(NC1CCCCCC1)c1ccc2c(c1)sc1nc(-c3ccccc3)cn12	1.5%	/	-4.9%	1.0%[59 µM]	37.6%	13.5%
O=C(NCCO)c1c(O)c2cccc3c2n(c1=O)CC3	-35.0%	-7.5%	56.2µM*	?	17.0%	10.3%
O=c1[nH]c(Nc2ccc(F)cc2)cc2ccccc12	-10.4%	-29.2%	-13.9%	11.2µM*	10.0%	-13.0%
C/C(=N\NC(=O)c1cc(C2CC2)nc2ccccc12)c1ccc(O)cc1O	3.55µM*	-0.8%	-22.7%	-4.3%	16.7%	-16.2%
O=C(c1ccc2c(c1)N(Cc1ccccc1F)C(=O)c1ccccc1S2(=O)=O)N1CCCCCC1	?	/	-30.3%	0.4%[59 µM]	4.7%	-11.7%
CCC(=O)N1c2ccccc2CC1C(=O)NCCc1ccc(OC)c(OC)c1 (stereo not given)	-10.0%	/	-2.0%	20.2%[59 µM]	23.0%	9.1%
Cc1ccc(F)c(S(=O)(=O)NC(=O)C2(C)CCN2C(=O)c2sccc2C)c1 (stereo not given)	/	3.7%	/	/	/	/
NNc1cc([N+](=O)[O-])cc2c1C(=O)N(Cc1ccccc1)S2=O (stereo not given)	?	?	56.2µM*	2.82µM*	-1.8%	?
CN(C)S(=O)(=O)c1ccc(NC(=O)CSc2nnnn2C)cc1	-16.8%	-8.2%	-14.0%	31.6µM*	14.0%	-22.3%
CN1/C(=C\C(=O)c2cccnc2)Sc2ccccc21	-1.8%	-15.9%	2.7%	28.2µM*	48.5%	8.2%

Screens (PubChem)
